One assay has as its system Tov112D. As to the kind of experiment: Primary qHTS to identify gynecologic anti-cancer compounds using libraries of approved drugs and bioactive compounds (AID 1345084). Note: % is set by controls: 0 for no effect and ±100 for the full control effect; nearly all actives have a fitted effect of over 55% in size. The conditions noted are these: Gynecologic cancer cell panel viability, ATPlite luminescence, 48 h; series mostly up to 57.5 µM. The method in brief:
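Five-concentration response, 48 h; readout is ATP-driven luciferase luminescence.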

A short description of assay [1]: Drug repurposing screens with cells derived from glioblastoma tumor samples (AID 1345199). For activity, negative = cell killing: % is set by controls: 0 for no effect and ±100 for the full control effect. Note: nearly all actives have a fitted effect of over 40% in size. Note: potency is the fitted concentration of half-maximal effect. The conditions noted are these: GBM patient neurospheres viability, ATP luminescence, 48 h. The essentials: (§1)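 Primary testing used CD133+ neurospheres from four GBM patients, seven concentrations, 48 h exposure and ATP-based viability; confirmation added three slower-growing patient lines.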

The next assay concerns astro. The assay is described as above. The conditions noted are these: viability, ATP luminescence, 48 h; series mostly up to 45.9 µM. The essentials:
as §1

Assay [2] in a line: qHTS assay to identify inhibitors of the type 1 interferon - major histocompatibility complex class I in skeletal muscle: Counter screen cell viability and HiBit confirmation (AID 1347412). Note: % is set by controls: 0 for no effect and ±100 for the full control effect; nearly all actives have a fitted effect of over 60% in size. Conditions: iHSKM muscle cells + IFN-b, HiBiT or CellTiter-Glo, 24 h; Potency: HiBiT; Viability, at 45.9 µM (top of the series). The method in brief: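 HLA-B*08:01–HiBiT knock-in immortalized human myoblasts (C25cl48) stimulated with 4.0 ng/ml human IFN-beta and dosed with compound in a 12-point 1:3 titration (top final 46 uM). After 24 hrs at 37 C, HiBiT lytic luminescence or CellTiter Glo ATP read out.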
(In general: Quantitative high-throughput screening tests each substance at several concentrations.)

Assay [3] deals with Nuclear receptor subfamily 1 group I member 2 (Rattus norvegicus) (UniProt Q9R1A7). The assay is described as follows: qHTS assay for small molecule activators of the rat pregnane X receptor (rPXR) signaling pathway (AID 651751; call rule not given here; note: 0% is about no effect). The conditions noted are these: rPXR reporter cells, luciferase (One-Glo), 24 h.
Nuclear receptor subfamily 1 group I member 2 (Rattus norvegicus), sequence (Q9R1A7 whole entry, looked up): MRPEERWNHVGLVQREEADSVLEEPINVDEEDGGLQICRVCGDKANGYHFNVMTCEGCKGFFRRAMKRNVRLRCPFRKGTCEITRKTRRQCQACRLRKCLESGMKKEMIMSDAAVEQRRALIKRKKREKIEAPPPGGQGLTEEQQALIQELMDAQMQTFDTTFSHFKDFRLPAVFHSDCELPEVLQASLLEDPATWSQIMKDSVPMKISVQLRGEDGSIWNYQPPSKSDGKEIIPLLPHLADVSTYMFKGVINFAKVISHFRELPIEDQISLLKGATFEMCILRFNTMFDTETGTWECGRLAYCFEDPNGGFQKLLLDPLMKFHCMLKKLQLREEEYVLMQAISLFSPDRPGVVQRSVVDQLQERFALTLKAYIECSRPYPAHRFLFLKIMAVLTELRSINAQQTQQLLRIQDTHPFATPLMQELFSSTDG
Assay [4] can be described thus: qHTS assay for small molecule activators of the human pregnane X receptor (PXR) signaling pathway (AID 720659; call rule not given here; note: 0% is about no effect). The conditions noted are these: DPX-2 HepG2 CYP3A4-luciferase, 24 h; series mostly up to 92.3 µM.
Where [5] appears, read: at 45.9 µM (top of the series), tumour line B.
Setting [6] is: at 45.9 µM (top of the series), tumour line D.
Setting [7] is: at 46 µM (top of the series), tumour line A.
The mark [8] stands for this setting: at 46.1 µM (top of the series), tumour line C.
[9] abbreviates: at 20 µM (top of the series), tumour line C.
The mark [10] stands for this setting: at 21.2 µM (top of the series), tumour line B.
[11] abbreviates: at 21.2 µM (top of the series), tumour line D.
The mark [12] stands for this setting: at 21.3 µM (top of the series), tumour line A.

A number with no mark means an inactive call. Inconclusive results are not listed. The source made the active and inactive calls. Unless noted, calls come from the whole dose curve; as a rule, active = well fitted curve in the direction sought with a large enough effect; inconclusive = small, poorly fitted or top-dose-only effect, or another doubt; inactive = no such curve, though single readings can be large; an effect the other way counts as inactive or inconclusive.

For `CC1=C(C(=O)O)N2C(=O)[C@@H](NC(=O)[C@H](N)c3ccccc3)[C@H]2SC1`, the Potency entry (in the assay with Tov112D; in the assay on astro; in assay [2]) was “inactive” each time. In addition, the activity, negative = cell killing in assay [1] (setting [5]) is -0.246%; in assay [1] (setting [6]) it was -6.88%; in assay [1] (setting [7]), -19.6%; in assay [1] (setting [8]) it was -1.45%.
On to `CCN1CCCC(OC(=O)C(c2ccccc2)c2ccccc2)C1` (stereo not drawn), for which the Potency entry in the assay with Tov112D and in the assay on astro was “inactive” each time. Further, the activity, negative = cell killing was -5.6% in assay [1] (setting [9]), -12.3% in assay [1] (setting [10]) and -10.7% in assay [1] (setting [11]). In assay [1] (tumour line A), the Potency is 8.91 µM (active).
Take `CC(C)(C)NC[C@H](O)COc1nsnc1N1CCOCC1`: the Potency entry in the assay with Tov112D and in the assay on astro was “inactive” in each case. In addition, the activity, negative = cell killing in assay [1] (setting [5]) is -9.83%; in assay [1] (setting [6]) it was -20.5%; in assay [1] (setting [8]) it was -12.6%.
For `OCCOCCN1CCN(C2=Nc3ccccc3Sc3ccccc32)CC1`, the Potency entry with Tov112D and in the assay with astro was “inactive” throughout. Also, the activity, negative = cell killing in assay [1] (setting [5]) is -22.8%; in assay [1] (setting [6]) it was -20.3%; in assay [1] (setting [8]) it was 1.64%. Further, the Potency in assay [1] (tumour line A) is 11.2 µM (active).
`NS(=O)(=O)c1cc(C(=O)O)cc(N2CCCC2)c1Oc1ccccc1`: the Potency result in the assay with Tov112D and in the assay on astro was “inactive” each time. The activity, negative = cell killing in assay [1] (setting [9]) was 0.209%; in assay [1] (setting [10]), -9.72%; in assay [1] (setting [11]), -3.36%; in assay [1] (setting [12]) it was -12.4%.
On to `O=[N+]([O-])c1ccc(/C=N\O)o1`, for which the Potency result with Tov112D and in the assay on astro was “inactive” in each case. Moreover, the activity, negative = cell killing in assay [1] (setting [5]) is -7.45%; in assay [1] (setting [6]), -31.7%; in assay [1] (setting [8]) it was 1.04%.
With `CC(=O)O[C@H]1C[C@@H]2CC[C@@H]3[C@H](CC[C@@]4(C)[C@H]3C[C@H]([N+]3(C)CCCCC3)[C@@H]4OC(C)=O)[C@@]2(C)C[C@@H]1N1CCCCC1`, the Potency entry with Tov112D and in the assay with astro was “inactive” throughout. The activity, negative = cell killing in assay [1] (setting [5]) is -12.1%; in assay [1] (setting [6]) it was -1.11%; in assay [1] (setting [8]) it was -3.89%.
For the molecule `NS(=O)(=O)c1ccc(Cl)c(S(N)(=O)=O)c1`, the Potency result in the assay on Tov112D and in the assay on astro was “inactive” throughout. The activity, negative = cell killing was -6.27% in assay [1] (setting [5]), -11.1% in assay [1] (setting [6]), -23.6% in assay [1] (setting [7]) and 27.6% in assay [1] (setting [8]).
Turning to `CCOc1ccccc1OCCN[C@H](C)Cc1ccc(OC)c(S(N)(=O)=O)c1`, the Potency entry in the assay with Tov112D and with astro was “inactive” each time. The figures for the activity, negative = cell killing in assay [1] (setting [5]), in assay [1] (setting [6]) and in assay [1] (setting [8]) were -15.7%, -16.9% and -16.6%, respectively. Moreover, the Potency in assay [1] (tumour line A) is 35.5 µM (active).
As to `CCN(CC)CCNC(=O)COc1ccc(OC)cc1`, the Potency result in the assay with Tov112D and in the assay with astro was “inactive” in each case. Moreover, the activity, negative = cell killing in assay [1] (setting [5]) is -17.2%; in assay [1] (setting [6]) it was -10.2%; in assay [1] (setting [7]), -59%; in assay [1] (setting [8]), -17.2%.
As to `Nc1nc(-c2ccccc2)c(Br)c(=O)[nH]1`, the Potency result in the assay with Tov112D and with astro was “inactive” throughout. Moreover, the values for the activity, negative = cell killing in assay [1] (setting [5]), in assay [1] (setting [6]) and in assay [1] (setting [7]) were -8.97%, -11.4% and -28.3%, respectively.
Consider `CCC(Cc1c(I)cc(I)c(N)c1I)C(=O)O` (stereo not drawn), for which the Potency result with Tov112D and in the assay with astro was “inactive” each time. In addition, the activity, negative = cell killing was 4.71% in assay [1] (setting [9]), 4.87% in assay [1] (setting [10]), 3.32% in assay [1] (setting [11]) and -20% in assay [1] (setting [12]).
On to `NC(=O)c1ccccc1O`, for which the Potency result with Tov112D and in the assay with astro was “inactive” in each case. For the same molecule, the activity, negative = cell killing in assay [1] (setting [5]) is -6.32%; in assay [1] (setting [6]) it was 0.802%; in assay [1] (setting [7]), -27.6%; in assay [1] (setting [8]), 4.05%. In assay [3], the max response was -4.39%. In assay [4], the molecule was called inactive.
With `CCCCCCCCCCCCCCCC(=O)O`, the Potency entry in the assay on Tov112D and in the assay with astro was “inactive” each time. Besides, the activity, negative = cell killing in assay [1] (setting [5]) was -2.37%; in assay [1] (setting [6]), 1.78%; in assay [1] (setting [7]), -27.9%; in assay [1] (setting [8]), 2.94%. In addition, the max response in assay [3] is -0.866%. Also, the call in assay [4] was inactive.
`CC1CCc2c(N3CCC(O)CC3)c(F)cc3c(=O)c(C(=O)O)cn1c23` (stereo not drawn): the Potency result with Tov112D and in the assay with astro was “inactive” throughout. The activity, negative = cell killing in assay [1] (setting [5]) is 9.87%; in assay [1] (setting [6]) it was -25.4%; in assay [1] (setting [7]), -14.1%; in assay [1] (setting [8]) it was -16%.
Take `CC(=C(CCOC(=O)C(C)C)SSC(CCOC(=O)C(C)C)=C(C)N(C=O)Cc1cnc(C)nc1N)N(C=O)Cc1cnc(C)nc1N`: the Potency entry in the assay with Tov112D and with astro was “inactive” throughout. Moreover, the activity, negative = cell killing in assay [1] (setting [5]) is 1.68%; in assay [1] (setting [6]), 3.5%; in assay [1] (setting [8]) it was -16.1%.
As for `COC(=O)C(c1ccccc1Cl)N1CCc2sccc2C1` (stereo not drawn), the Potency entry with Tov112D and in the assay with astro was “inactive” each time. The results for the activity, negative = cell killing in assay [1] (setting [5]), in assay [1] (setting [6]) and in assay [1] (setting [8]) were -13.2%, -12.6% and 2.17%, respectively. For the same molecule, the Potency in assay [1] (tumour line A) is 28.2 µM (active).
With `CN1CCC(OC(c2ccccc2)c2ccccc2)CC1`, the Potency entry with Tov112D and in the assay with astro was “inactive” throughout. Moreover, the activity, negative = cell killing in assay [1] (setting [9]) is 1.79%; in assay [1] (setting [10]) it was -9.68%. Also, the Potency in assay [1] (tumour line A) was 7.08 µM (active).
In the case of `CC(=O)Oc1ccc(C)cc1`, the Potency result in the assay on Tov112D and with astro was “inactive” throughout. Besides, the activity, negative = cell killing was -11.7% in assay [1] (setting [5]), -7.35% in assay [1] (setting [6]), -28.8% in assay [1] (setting [7]) and -10.6% in assay [1] (setting [8]).
Take `CCCCCCCCCCCCSCCOCCO`: the Potency result with Tov112D and in the assay on astro was “inactive” throughout. Besides, the figures for the activity, negative = cell killing in assay [1] (setting [5]), in assay [1] (setting [6]) and in assay [1] (setting [8]) were -1.92%, -19.1% and 9.86%, respectively. In addition, in assay [1] (tumour line A), the Potency was 35.5 µM (active).
As for `CCCCCCCCCCCCCC(=O)OC(C)C`, the Potency result in the assay on Tov112D and with astro was “inactive” throughout. Further, the activity, negative = cell killing in assay [1] (setting [5]) was 8.22%; in assay [1] (setting [6]), -15.3%; in assay [1] (setting [7]) it was -17.4%; in assay [1] (setting [8]), 3.73%. Besides, in assay [3], the max response was 2.24%. Moreover, the call in assay [4] was inactive.
Regarding `OCc1ccccn1`, the Potency entry in the assay on Tov112D and in the assay on astro was “inactive” each time. For the same molecule, the activity, negative = cell killing is -0.907% in assay [1] (setting [5]), 14.9% in assay [1] (setting [6]), -24% in assay [1] (setting [7]) and -5.53% in assay [1] (setting [8]).

The values above are taken from PubChem BioAssay (NCATS).
